Only a selection was taken, and hits are over-represented in it overall.
mHTT-CaM PPI inh: mutant huntingtin-calmodulin interaction inhibitors – biochemical, AlphaScreen, primary screen; P42858; 3.6% of 190,000 active; AlphaScreen His-mHTT/GST-CaM binding, luminescence; AID 1671202, 2021; inhibition, % at 15 µM
Pf apPOL block: Pf-apPOL inhibitors, biochemical, fluorescence | Recombinant Pf-apPOL, molecular beacon fluorescence, 1.5 h | inhibition, % at 10 µM | 0.25% of 210,000 active | AID 1794808, 2022
Each line names hits and unclear results; the compound was inactive in the other large screens. No stated cut-off is given here; in the data, active means inhibition above about 50%; inactive means the rest.

CC1(C)C(C=C(Cl)Cl)C1C(=O)Nc1ccc(S(=O)(=O)Nc2ncccn2)cc1 (centres undefined)	none
CCn1c(-c2cc(NC(=O)C3CC3)n[nH]2)cc2ccc(OC)cc21	none
COc1cc(OC)c(NC(=O)N2CCc3nc(-c4ccc(F)cc4)ncc3C2)cc1Cl	none
CC(=O)N(C)C1=C(N2CCCC2)C(=O)c2ccccc2C1=O	none
COCCn1cc2c3c(cccc31)CN(C(=O)COc1ccc(F)cc1)CC2	mHTT-CaM PPI inh 56
Clc1ccc(Cn2cnc3ccccc32)cc1Cl	mHTT-CaM PPI inh 51.8
O=C(Nc1cccc(Cl)c1)c1ccc(F)c(S(=O)(=O)NC2CCCC2)c1	none
Cc1nc(NC(=O)c2ccccc2)n[nH]1	none
Cn1nc(-c2nc(-c3ccccc3)no2)c2c1CCN(C(=O)c1ccccc1)C2	mHTT-CaM PPI inh 51.5
CCCNC(=O)N1CCC2(CC1)Nc1cc(F)ccc1-n1cccc12	none
CSc1ccc(C2Nc3ccccc3NC3=C2C(=O)CC(c2cccs2)C3)cc1 (centres undefined)	mHTT-CaM PPI inh 54
O=[N+]([O-])c1cc2c(cc1C=Nc1ccc(I)cc1)OCO2	mHTT-CaM PPI inh 64
COc1cc(Br)cc2c1OC(c1ccc3c(c1)OCO3)C([N+](=O)[O-])=C2 (centres undefined)	mHTT-CaM PPI inh 68
O=C(CC1C(=O)Nc2ccccc2N1C(=O)c1ccccc1)Nc1ccccc1Cl (centres undefined)	none
COc1cc(OC)cc(C(=O)Nc2ccc(I)cc2Cl)c1	none
NS(=O)(=O)c1ccc(C23CC4CC(CC(C4)C2)C3)cc1	none
O=C(c1nnn(-c2ccccc2F)c1-c1ccccn1)N1CC=C(c2ccccc2)CC1	mHTT-CaM PPI inh 84.0
Nc1nc(O)c(C2=c3cc(F)ccc3=NC2=O)s1	mHTT-CaM PPI inh 81.0
COc1ccc(-c2coc3c(CN4CCCCC4)c(O)ccc3c2=O)cc1	none
Clc1ccccc1C1CC(c2ccco2)=Nc2ccccc2S1 (centres undefined)	mHTT-CaM PPI inh 51
NC(=Nc1nc2ccccc2o1)NC(=O)C(Cc1ccccc1)N1C(=O)c2ccccc2C1=O (centres undefined)	none
COc1ccc(OC)c(NC(=O)C2CC(=O)N(CCc3c[nH]c4ccc(Cl)cc34)C2)c1 (centres undefined)	mHTT-CaM PPI inh 81
c1ccc(C2=NN3C(C2)c2ccccc2OC3c2ccc3c(c2)OCO3)cc1 (centres undefined)	none
Cc1cc(C)c(-c2noc(C)n2)c(NC(=O)c2ccc(C(C)(C)C)cc2)n1	none
COc1ccc(C2/C=C\CN(C(=O)Nc3ccccc3-c3ccccc3)CC(=O)N2Cc2ccc(F)cc2)cc1 (centres undefined)	mHTT-CaM PPI inh 60
O=[N+]([O-])c1ccc(-n2nnc3ccccc32)c([N+](=O)[O-])c1	none
O=C(Cc1nc(-c2ccccn2)n[nH]1)Nc1ccc(F)cc1F	mHTT-CaM PPI inh 97.3
O=S(=O)(O)c1ccc(-c2nnc(-c3ccccn3)nc2-c2ccc(S(=O)(=O)O)o2)o1	mHTT-CaM PPI inh 100 (no result: Pf apPOL block)
Cc1ccc(Cc2c(C)nc3nc(SCC(=O)NC4CC4)nn3c2C)cc1	none
O=c1[nH]c2ccc(N=Cc3cc(Br)c(O)c(Br)c3)cc2[nH]1	none
Fc1ccc(NC(=S)C23CC4CC(CC(C4)C2)C3)cc1	none (no result: Pf apPOL block)
CSCCC(C(O)=C(C#N)c1nc2ccccc2[nH]1)N1C(=O)c2ccccc2C1=O (centres undefined)	mHTT-CaM PPI inh 67
COc1ccc(NC(=O)c2cccc(N3CCNC(c4ccccc4)C3)n2)c(OC)c1 (centres undefined)	mHTT-CaM PPI inh 70
Cc1ccc(C2CC(c3ccccc3)=Nc3ccccc3S2)cc1 (centres undefined)	none (no result: mHTT-CaM PPI inh)
O=[N+]([O-])C1=Cc2ccccc2OC1c1ccccc1 (centres undefined)	none (no result: Pf apPOL block)
Cc1ccc(-c2nc(C=Nc3ccc([N+](=O)[O-])cc3)c(O)o2)cc1	none
CCCCC(=O)NC(c1cccs1)c1cc(Cl)c2cccnc2c1O (centres undefined)	none
O=C(NCCSc1c(-c2ccc(Br)cc2)[nH]c2ccccc12)c1ccncc1	none
O=C(C1CCCN(c2nccc3sccc23)C1)N1CCN(c2ccccc2F)CC1 (centres undefined)	mHTT-CaM PPI inh 90
Cc1ccc(-c2ccc(CN3C(C)C(=O)N(Cc4cn(Cc5ccco5)nn4)CCS3(=O)=O)cc2)cc1 (centres undefined)	none
Cc1ccc(NS(=O)(=O)c2ccc3c4c(cccc24)C(=O)N3)c(C)c1	none
CC(=O)c1cccc(N2COc3ccc(Cl)cc3C2)c1	none
CCCCC[C@H](C)N1C[C@@H](COCc2ccccc2)Oc2cc(N3CCC[C@H]3CO)ccc2S1(=O)=O	none
O=C1C(=Cc2cc3cc(Br)ccc3o2)Oc2c1ccc(O)c2CN1CCN(CCO)CC1	mHTT-CaM PPI inh 60
Cc1cc2c(cc1C)NC(CC(=O)NC(N)=O)C(=O)N2 (centres undefined)	none
COc1ccc(-c2nnc(-c3ccc(OC)cc3)nn2)cc1	none
CCOc1ccc2c(c1)OC(=Cc1ccc3c(c1)OCO3)C2=O	none
CCCn1c(C(=O)N(C)Cc2ccccc2)cc2sc(C)cc21	mHTT-CaM PPI inh 91.1
CN(C)C(CNC(=O)C1(c2ccccc2)CCOCC1)c1ccccc1Cl (centres undefined)	none
CC1(C)C(C=C(Cl)Cl)C1C(=O)Nc1ccc(Cl)c(Cl)c1 (centres undefined)	none
Cc1c(C2=N/C(=C/c3cccc(Br)c3)C(=O)O2)cccc1[N+](=O)[O-]	none
O=C(c1cc(-c2ccco2)n(C2CCS(=O)(=O)C2)n1)N1CCN(c2ccccn2)CC1 (centres undefined)	none
O=C1C2C(c3cccc(/C=C/c4ccccc4)c3)CC=CC2C(c2ccc3ccccc3c2)N1Cc1ccccc1 (centres undefined)	none
CCN1CCN(C(=O)CCC2CCCN(C(=O)Nc3cccc(F)c3)C2)CC1 (centres undefined)	none
COc1ccc(S(=O)(=O)N2CCC(n3c(-c4ccoc4)nc4cccnc43)C2)cc1 (centres undefined)	none
COCCNC(=O)N1CCC2(CC1)Nc1cc(F)ccc1-n1cccc12	none
O=C(CN1C(=O)C(c2ccccc2)=NC12CCCCC2)Nc1cccc(Cl)c1	mHTT-CaM PPI inh 89
COc1cc(C2CC(=O)n3nc(-c4ccc(F)cc4)nc3S2)cc(OC)c1OC (centres undefined)	none
N#CC1=C(S)NC2=C(C(=O)CCC2)C1Cc1ccccc1 (centres undefined)	mHTT-CaM PPI inh 59
COc1ccc(OC)c(NC(=O)Cc2cn(C)c3ccccc23)c1	none
O=C(O)c1ccc(NC2=CC(=NS(=O)(=O)c3ccc(Cl)cc3)c3ccccc3C2=O)cc1	mHTT-CaM PPI inh 82
COc1ccc(/C=C2\SC(=O)N(Cc3ccc(Br)cc3)C2=O)cc1O	none
CCOc1ccc(Nc2cc(C)nc3ccc(Cl)cc23)cc1	none
N=c1oc2c(Cl)cc(Cl)cc2cc1C(N)=O	mHTT-CaM PPI inh 91.0
CCC(Oc1ccccc1)C(=O)Nc1ncccc1C (centres undefined)	none
O=C(OCc1ccccc1)C1C2C=CC3(CN(c4ccc(Cl)cc4)C(=O)C13)O2 (centres undefined)	mHTT-CaM PPI inh 80
COc1ccc(CC(=O)N(C)C2CCN(c3nccnc3OC)C2)cc1 (centres undefined)	none
COc1cccc(N2CC(C(=O)Nc3c(C(N)=O)oc4ccccc34)CC2=O)c1 (centres undefined)	mHTT-CaM PPI inh 59
CCOc1ccc(CCNC(=O)Cn2nnc(-c3ccc(OC)cc3)n2)cc1OCC	mHTT-CaM PPI inh 76
Cc1cccc(COC[C@H](CC(C)C)N2CCN(C(=O)c3ccc(C(C)(C)C)cc3)CCC2=O)c1	none
Cc1cccc(CNC(=O)C2CCCN(C(=O)c3ccccc3F)C2)c1 (centres undefined)	none
CNc1nccc(N2CCC(CC(=O)N3CCOCC3)CC2)n1	none
Cc1ccn(-c2ccc(N3CCN(C(=O)c4c(F)cccc4Cl)CC3)nn2)n1	none
CCN(CC)c1ccc(C(NC(=O)C(C)C)c2ccc3cccnc3c2O)cc1 (centres undefined)	mHTT-CaM PPI inh 100.0
CC(C)C1C(=O)N(Cc2cn(Cc3ccco3)nn2)CCS(=O)(=O)N1Cc1ccc(-c2ccccc2)cc1 (centres undefined)	mHTT-CaM PPI inh 73
O=C(NCc1ccc(C(F)(F)F)cc1)c1ccc(-c2cncnc2)nc1	none
Cn1ccc2c(-c3ccc(F)nc3)cc3c(c21)C1CCC3C1 (centres undefined)	none
COc1ccc(C2CCCN2C(=O)c2cc(-c3ccc(OC)c(OC)c3)on2)cc1 (centres undefined)	none
Cc1cc(C)n(S(=O)(=O)c2ccc(I)cc2)n1	none
COc1ccc(CNc2nc(-c3ccc(C)cc3)nnc2C)cc1	none
